Screening results: PubChem, National Center for Advancing Translational Sciences (NCATS)
Only some compounds are listed: those with a hit (about 9.2% of all), similar ones and a draw of the others.
HTT aggregate: inhibitors of mutant huntingtin aggregate formation in PC12 cells; AID 1688; PC12 HttQ103-GFP aggregates, Acumen cytometry, 40 h; Potency, µM (titrated, usually from 46.1 µM), without a hit: at the top dose activity change, negative = inhibition, actives largely listed as inhibitors; 220,000 tested, 1.1% active; active means well fitted curve in the direction sought with a large enough effect; inconclusive means small, poorly fitted or top-dose-only effect, or another doubt; inactive means no such curve, though single readings can be large; an effect the other way counts as inactive or inconclusive; further: on the % scale 0 is the no-effect control and ±100 the full control effect; nearly all actives have a fitted effect of over 60% in size
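Huntingtin Q103 exon 1–GFP aggregates in induced PC12 cells (100 nM tebufenozide) were quantified by cytometry from lysates, with compounds dosed in titration.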
JMJD2E inh: inhibitors of human JMJD2E histone demethylase; B2RXH2; JMJD2E catalytic domain, FDH-coupled NADH fluorescence (FDH is formaldehyde dehydrogenase); Potency, µM (series often up to 57.1 µM), for inactives: at the highest dose activity change, negative = inhibition, hits mostly inhibitors; 230,000 tested, 1.6% active;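 further: 0% = wells with enzyme and -100% = buffer wells without enzyme; nearly all actives have a fitted effect of over 50% in size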
Target sequence (B2RXH2 1-337 limits assumed): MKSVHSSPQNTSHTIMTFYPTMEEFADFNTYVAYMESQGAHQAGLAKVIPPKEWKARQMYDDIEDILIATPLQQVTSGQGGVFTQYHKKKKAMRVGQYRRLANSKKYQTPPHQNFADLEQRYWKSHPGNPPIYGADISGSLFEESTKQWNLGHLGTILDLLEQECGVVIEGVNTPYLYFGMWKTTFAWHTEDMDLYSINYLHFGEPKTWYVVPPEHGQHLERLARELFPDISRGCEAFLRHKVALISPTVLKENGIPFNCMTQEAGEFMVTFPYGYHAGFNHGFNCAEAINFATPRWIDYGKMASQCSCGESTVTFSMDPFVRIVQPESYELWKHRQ
LMNA splice mod: modulators of lamin A splicing; HeLa LMNA splicing GFP/RFP minigene ratio, 48 h; Potency, µM (highest dose often 46.1 µM), for the others: top-dose ratio change, negative = inhibition, actives largely listed as inhibitors; 200,000 tested, 0.01% active; active means well fitted inhibition curve with a large enough effect in the signal ratio, with a control signal flat, not every such curve was filed as active; inconclusive means small, poorly fitted or top-dose-only effect, or effect the other way, or a change in a side signal; the % refers to the signal ratio; further: on the % scale 0 is the no-effect control and ±100 the full control effect
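Read-out is the ratio of GFP to DsRed2 object intensity, acquired by 488 nm laser-scanning cytometry on HeLa lamin A-EGFP minigene reporter cells. Compound incubation 48 hrs at 37 °C in Opti-MEM with 2% FBS; DMSO 0.5% final.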
ALDH1A1 inh: inhibitors of human aldehyde dehydrogenase 1A1; P00352; 220,000 tested, 7.3% active; Potency, µM (series often up to 75.3 µM), for the others: at the top dose activity, negative = inhibition, usual class: inhibitors; Purified ALDH1A1, NADH fluorescence, propionaldehyde substrate;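 further: plate controls were no enzyme wells and a reference inhibitor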
HTT ATP protect: protects HTT-Q103 PC12 cells, measured by ATP; PC12 HTT-Q103 induced, cytoprotection, ATP luminescence, 40 h; Potency, µM (doses to about 56.4 µM), for the others: cytoprotection (ATP increase), actives largely listed as activators; 230,000 tested, 0.14% active; active means well fitted curve in the direction sought with a large enough effect; inconclusive means small, poorly fitted or top-dose-only effect, or another doubt; inactive means no such curve, though single readings can be large; an effect the other way counts as inactive or inconclusive; further: % of control where 0% means no effect; nearly all actives have a fitted effect of over 45% in size
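Rat PC12, Q103 Htt exon1-GFP fusion, ecdysone promoter; tebufenozide inducer 100 nM final; compound titration; qHTS, 1500 cells/well; ATPlite luminescent read.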
HPGD inh: inhibitors of human 15-hydroxyprostaglandin dehydrogenase (HPGD); P15428; purified HPGD, NADH fluorescence kinetic, PGE2 substrate; Potency, µM, inactives show top-dose activity change, negative = inhibition, most hits filed as inhibitors; 150,000 tested, 4.3% active; further: on the % scale 0 is the no-effect control and ±100 the full control effect
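NADH formation kinetics: reaction with 30 uM PGE2 and 1 mM NAD+ (final), 20 nM enzyme, Tris-HCl pH 8 with Tween 20, after 15 min compound preincubation at room temperature. Fluorescence change, last versus first of five reads.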
* = called active by the depositor; ? = inconclusive; / = not tested or not shown; [ ] = remark or other dose. Unless noted, the call rests on the fitted dose curve; in most records, active means well fitted inhibition curve with a large enough effect (not every such curve was filed as active); inconclusive means small, poorly fitted or top-dose-only effect, or another doubt; inactive means no such curve, though single readings can be large or run the other way. Potency means the concentration at half of the fitted maximal effect.

SMILES	HTT aggregate	JMJD2E inh	LMNA splice mod	ALDH1A1 inh	HTT ATP protect	HPGD inh
O=C1C=CC(=C(c2ccc(O)cc2)c2ccc(O)cc2)C=C1	/	?	/	-10%	-147%	14µM*
O=C(Nc1ccc(Cl)c([N+](=O)[O-])c1)c1ccc(NCCCN2CCOCC2)c([N+](=O)[O-])c1	1%	-4%	-2%	0%	18%[10 µM]	-11%
COCCn1c(=O)c(C)nc2cnc(Nc3ccccc3)nc21	/	/	-6%	11%	-18%	/
O=C1C(Cl)=C(Nc2ccc3cn[nH]c3c2)C(=O)c2ccccc21	4µM*	10µM*	/	/	-98%[10 µM]	/
Cc1ccc(S(=O)(=O)CCC(=O)OCC(=O)NCc2ccc(Cl)cc2)cc1	-8%	5%	?	-9%	-16%[10 µM]	/
O=C(CN1CCOCC1)N1CCc2ccccc2C(c2ccccc2)C1 (stereo not given)	-10%	?	?	14µM*	-15%	-13%
O=C(Cn1nc(-c2ccc(Cl)cc2)ccc1=O)NCCc1ccccc1	/	/	5%[46 µM]	/	/	/
CCCCn1nnnc1SCC(=O)c1ccc(C)c(C)c1	14%	0%	?	7.9µM*	0%[10 µM]	/
O=C(/C=C/c1ccc(Cl)cc1Cl)N(Cc1ccc(Cl)cc1)C1CCS(=O)(=O)C1 (stereo not given)	0%	-2%	?	3%	-10%[10 µM]	-8%
CC1=NN2C(=N)/C(=C\c3cc(C)n(-c4cccc(C)c4)c3C)C(=O)N=C2S1	-19%[9.22 µM]	?	/	/	-24%[10 µM]	/
C=CC[N+](C)(C)C/C(Cl)=C(\Cl)c1ccccc1	2%	-4%	-4%	19%	5%	-2%
CCOCC(=O)Nc1ccc(C)c(Cl)c1	7%	-5%	7%	25µM*	3%	16µM*
O=C(NC[C@@H](O)CO)c1c(I)c(C(=O)NC[C@@H](O)CO)c(I)c(N(CCO)C(=O)CO)c1I	-10%[20.6 µM]	-3%[25.5 µM]	?	-6%[20.9 µM]	?	-25%
C[C@@H]1CC2(OC3C[C@@]4(C)C5=CC[C@H]6C(C)(C)C(O[C@@H]7OC[C@@H](O)[C@H](O)[C@H]7O)CC[C@@]67C[C@@]57CC[C@]4(C)C31)OC(O)C1(C)OC21 (stereo not given in full)	/	/	/	?	-3%	-8%
Cc1ccc(S(=O)(=O)Nc2ccc3c(c2)CCC3)cc1C	-29%	1%	?	-6%	35%[10 µM]	-6%
CC(C)Cn1c(-c2ccccc2F)n[nH]c1=S	11%	?	0%	-12%	5%	-24%
O=C(NCCCn1ccnc1)c1cccc(S(=O)(=O)Nc2ccccc2F)c1	-8%	2%	-1%	-5%	-2%[10 µM]	2%
O=C(COC(=O)c1cccc(S(=O)(=O)NCc2ccccc2)c1)c1ccccc1	7%	6%	?	-11%	9%[10 µM]	20µM*
O=C1c2ccccc2C(=O)C1Cc1cccc2ccccc12	-6%	-5%	-7%	?	4%[10 µM]	14µM*
COC(=O)c1cccc(NC(=S)NCc2ccc(Cl)cc2)c1	-13%	-1%	-1%	-14%	11%[10 µM]	-26%
CN(C)c1ccc(N2C(=O)CC(Sc3ccccc3C(=O)O)C2=O)cc1 (stereo not given)	-18%	0%	-15%	1.3µM*	2%[10 µM]	-10%
COc1ccccc1CNc1ncncc1-c1ccc(C(=O)N(C)C)cc1	/	/	9%	-9%	2%	/
N#CC1=C(N)N(c2ccc(Cl)c(Cl)c2)C(=O)C1	13%	-3%	-5%[46 µM]	28µM*	28%[10 µM]	/
COc1cc(SC#N)ccc1N=Cc1c(C)[nH]n(-c2ccc(Cl)cc2)c1=O	27%	-6%	8%	2.5µM*	-8%	-20%
Cn1c(=O)n(CCc2ccccc2)c(=O)c2c1nc1n2CCCN1CCc1ccccc1	?	-2%	?	11µM*	-24%[0.074 µM]	-11%
Cc1ccc(S(=O)OCC(=O)Nc2cc(Cl)ccc2N2CCOCC2)cc1 (stereo not given)	3%	-3%	22%[46 µM]	?	4%[10 µM]	/
